A selection: hits, their analogues and other compounds. The true share with any hit is near 9.5%.
Tau fibril FP = qHTS for Inhibitors of Tau Fibril Formation, Fluorescence Polarization; Microtubule-associated protein tau (Homo sapiens), P10636; K18 P301L tau heparin fibrillization, Alexa594 FP, 6 h; Potency, µM (doses to about 57.7 µM), hits mostly inhibitors; 280,000 tested, 0.39% active; further: nearly all actives have a fitted effect of over 55% in size
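FP of Alexa 594-tau after heparin (20 uM) induction. Substrate: human K18 P301L, 15 uM unlabeled, 0.24 uM labeled. Buffer 100 mM sodium acetate pH 7. 6 hr, 37 C.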
NPSR antagonist = qHTS Assay for Antagonists of the Neuropeptide S Receptor: cAMP Signal Transduction. Q6W5P4. Potency, µM (doses to about 38.3 µM), usual class: inhibitors. 220,000 tested, 1% active. AID 1461, 2008. CHO-NPSR cells, cAMP TR-FRET, antagonist mode; further: nearly all actives have a fitted effect of over 50% in size
HPGD inh = qHTS Assay for Inhibitors of HPGD (15-Hydroxyprostaglandin Dehydrogenase) | 15-hydroxyprostaglandin dehydrogenase [NAD(+)] (Homo sapiens), P15428 | purified HPGD, NADH fluorescence kinetic, PGE2 substrate | Potency, µM, most hits filed as inhibitors | 150,000 tested, 4.3% active; active means well fitted inhibition curve with a large enough effect, not every such curve was filed as active; inconclusive means small, poorly fitted or top-dose-only effect, or another doubt; inactive means no such curve, though single readings can be large or run the other way
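NADH formation kinetics: reaction with 30 uM PGE2 and 1 mM NAD+ (final), 20 nM enzyme, Tris-HCl pH 8 with Tween 20, after 15 min compound preincubation at room temperature. Fluorescence change, last versus first of five reads.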
ALDH1A1 inh = qHTS Assay for Inhibitors of Aldehyde Dehydrogenase 1 (ALDH1A1). Aldehyde dehydrogenase 1A1 (Homo sapiens), P00352. Purified ALDH1A1, NADH fluorescence, propionaldehyde substrate. Potency, µM (titrated, usually from 75.3 µM), usual class: inhibitors. 220,000 tested, 7.3% active. AID 1030, 2008; active means well fitted inhibition curve with a large enough effect, not every such curve was filed as active; inconclusive means small, poorly fitted or top-dose-only effect, or another doubt; inactive means no such curve, though single readings can be large or run the other way
Target sequence (P00352 whole entry, looked up): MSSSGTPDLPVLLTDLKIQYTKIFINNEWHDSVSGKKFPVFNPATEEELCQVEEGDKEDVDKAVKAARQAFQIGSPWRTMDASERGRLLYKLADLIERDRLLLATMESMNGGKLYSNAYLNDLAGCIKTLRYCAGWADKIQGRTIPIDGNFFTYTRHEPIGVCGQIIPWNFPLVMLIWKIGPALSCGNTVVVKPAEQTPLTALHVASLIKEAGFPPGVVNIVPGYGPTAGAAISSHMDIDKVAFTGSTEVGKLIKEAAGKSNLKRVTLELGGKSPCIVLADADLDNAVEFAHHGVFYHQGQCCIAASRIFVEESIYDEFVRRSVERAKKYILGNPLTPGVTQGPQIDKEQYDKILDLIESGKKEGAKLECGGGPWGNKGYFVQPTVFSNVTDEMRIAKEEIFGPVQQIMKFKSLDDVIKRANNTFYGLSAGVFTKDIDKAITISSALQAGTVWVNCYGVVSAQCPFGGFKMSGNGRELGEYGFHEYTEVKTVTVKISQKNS
Tau ThT inhib = qHTS for Inhibitors of Tau Fibril Formation, Thioflavin T Binding. Microtubule-associated protein tau (Homo sapiens), P10636. recombinant tau K18 P301L, heparin-induced fibrillization, ThT fluorescence. Potency, µM (top dose mostly 57.4 µM), most hits filed as inhibitors. 270,000 tested, 2.1% active; further: nearly all actives have a fitted effect of over 55% in size
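In this qHTS, human K18 P301L tau is incubated with compound and heparin for 6 hr at 37 C, and Thioflavin T fluorescence then reports fibril load.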
Tau fluor cs = Counterscreen qHTS for Inhibitors of Tau Fibril Formation, Fluorescence Polarization; tau K18 P301L Alexa594 fluorescence, heparin fibrillization; Potency, µM (doses to about 57.7 µM); 280,000 tested, 0.93% active; AID 1463, 2008; further: nearly all actives have a fitted effect of over 55% in size
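Human tau K18 P301L (15 uM unlabeled, 0.24 uM Alexa 594-labeled) in 100 mM sodium acetate pH 7 with 20 uM heparin, 6 hr at 37 C. ThT 30 uM added, 1 hr ambient; Alexa 594 FP and total fluorescence read at 555/632 nm.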
A number is an active result; – = inactive; ? = inconclusive; · = no result given; [ ] = dose if it differs, or a comment. Unless noted, the call rests on the fitted dose curve; in most records, active means well fitted curve in the direction sought with a large enough effect; inconclusive means small, poorly fitted or top-dose-only effect, or another doubt; inactive means no such curve, though single readings can be large; an effect the other way counts as inactive or inconclusive.

SMILES	Tau fibril FP	NPSR antagonist	HPGD inh	ALDH1A1 inh	Tau ThT inhib	Tau fluor cs
Cc1ccc(S(=O)(=O)N2CCN(S(=O)(=O)N3CCOCC3)CC2)c(C)c1	–	–	–	13µM	–	–
COc1ccc(Cc2c(O)nc(SCC(=O)N3CCCCCC3)[nH]c2=O)cc1	–	–	–	?	?	–
Cc1ccccc1OCc1ccc(-c2nc(C#N)c(NCc3cccnc3)o2)o1	?	·	·	·	?	17.8µM[quencher]
O=C(CNC(=S)N(Cc1ccccc1)Cc1ccccc1F)NCc1ccccc1	–	?	·	10µM	–	–
Cc1ccnc(NC(=S)NC(=O)/C=C/c2ccco2)c1	–	–	–	?	?	–
CSC1=NSC2=NC(=O)/C(=C/c3coc4ccccc4c3=O)C(=N)N12	?	–	?	?	18µM	?
Cc1ccc(N/C=C2\C(=O)C3(C)CCC2C3(C)C)cc1C (stereo unspecified)	?	–	·	14µM	?	–
O=C(c1ccccc1)C1CN(Cc2ccccc2)CCC1(O)c1ccccc1 (stereo unspecified)	–	–	·	0.22µM	?	–
Cc1ccc(NC(=O)c2cc(N3C(=O)C=CC3=O)ccc2N2CCOCC2)cc1	–	?	·	0.35µM	–	–
Cc1ccc(S(=O)(=O)N(C)C)cc1NC(=O)c1ccncc1	–	–	·	?	–	–
CC(C)N1CCC(=NNc2ccc(S(=O)(=O)N3CCOCC3)cc2[N+](=O)[O-])CC1	–	–	–	28.2µM	?	–
CCOC(=O)C1CCCN(Cc2ccc3c(c2)OCO3)C1 (stereo unspecified)	–	–	–	12.6µM	–	–
COC(=O)C1=C(C(=O)OC)[C@@H]2N(Cc3ccccc3)c3ccccc3[C@@]23C[C@@H](C(=O)OC)N(S(=O)(=O)c2ccc(C#N)cc2)C3=N1	–[11.6 µM]	·	–	–[13.5 µM]	–[11.5 µM]	–[11.6 µM]
Cc1cc(C)nc(SCC(=O)NN=C2CCCC2)n1	–	–	·	–	–	–
Cc1ccc(-c2nc(N)sc2CC(=O)OCC(=O)NCC2CCCO2)cc1 (stereo unspecified)	–	–	32µM	?	–	–
CCOC(=S)N/C(=N\S(=O)(=O)c1ccccc1)c1ccccc1	–	–	?	11µM	–	–
COC(=O)c1ccc(=O)n(Cc2ccco2)c1	–	–	–	–	–	–
COCCn1c(C)cc(C(=O)COC(=O)c2ccc([N+](=O)[O-])o2)c1C	–	–	·	?	–	–
COc1ccc(-c2noc(CCC(=O)NCC3CCCO3)n2)cc1 (stereo unspecified)	–	–[7.67 µM]	·	·	–	–
Cc1ccccc1C(=O)NNC(=S)NC(=O)c1cccnc1	–	–	–	25µM	–	–
Cc1cc(N2CCOCC2)ccc1/C=C1\SC(=O)N(C(C)C)C1=O	–	–	–	5.01µM	?	?
COc1ccc(-c2c(-c3ccc(O)cc3O)n[nH]c2C(F)(F)F)cc1	–	–	·	–	–	11.2µM[quencher]
CCOc1ccc(S(=O)(=O)N(C)c2ccc(OCC(=O)N3CCOCC3)cc2)cc1	–	–	–	–	–	–
COc1ccc(NC(=O)C2C3C=CC(C3)C2C(=O)NCc2ccco2)c(OC)c1 (stereo unspecified)	–	–	25µM	?	–	–
O=S(=O)(CC12C3C4C5C1C2C(Br)(C43)C51OCCO1)c1ccccc1 (stereo unspecified)	·	·	–	11µM	·	·
SMILES	Tau fibril FP	NPSR antagonist	HPGD inh	ALDH1A1 inh	Tau ThT inhib	Tau fluor cs
CCCCN1C(=O)C(NC(C)=O)c2cc(Br)ccc21 (stereo unspecified)	–	–	–	0.18µM	–	–
O=C(NCC1CCCO1)c1ccc2nc(N3CCCCC3)sc2c1 (stereo unspecified)	–	–	?	?	–	–
Cc1cccc(-c2nc3nc(C)cc(NC(C)c4ccccc4)n3n2)c1 (stereo unspecified)	–	·	·	·	–	–
COc1ccccc1CNC(=O)c1ccc(-c2ccccc2Cl)o1	–	–	–	14.1µM	?	?
CCC(=O)CC(NC(=O)OC)c1ccc(F)cc1 (stereo unspecified)	–[11.6 µM]	·	·	–[13.5 µM]	–[11.5 µM]	–[11.6 µM]
CN1/C(=C\C=N\NC(=O)c2ccccc2Br)C(C)(C)c2ccccc21	–	–	–	28.2µM	?	–
